This passage reports Percent Effect results from ChEMBL document CHEMBL3988442, “University of Dundee, Small-Polar-MMV Screening Library” (2021).

Holding throughout (parameters): scale not given: direction of the effect not stated beside the values
Experiment [1] concerns the target Protein translocase subunit SecA (Escherichia coli (strain K12)) (UniProt P10408). The experiment in a line: Assay to Identify E. coli SecA ATPase Inhibitors. It counts as functional. The settings on record: 30 µM.
Experiment [2] has as its target T1, Ubiquitin-activating enzyme e1, putative (Leishmania donovani (strain BPK282A1)) (UniProt E9BSI1).
T1 sequence (whole entry): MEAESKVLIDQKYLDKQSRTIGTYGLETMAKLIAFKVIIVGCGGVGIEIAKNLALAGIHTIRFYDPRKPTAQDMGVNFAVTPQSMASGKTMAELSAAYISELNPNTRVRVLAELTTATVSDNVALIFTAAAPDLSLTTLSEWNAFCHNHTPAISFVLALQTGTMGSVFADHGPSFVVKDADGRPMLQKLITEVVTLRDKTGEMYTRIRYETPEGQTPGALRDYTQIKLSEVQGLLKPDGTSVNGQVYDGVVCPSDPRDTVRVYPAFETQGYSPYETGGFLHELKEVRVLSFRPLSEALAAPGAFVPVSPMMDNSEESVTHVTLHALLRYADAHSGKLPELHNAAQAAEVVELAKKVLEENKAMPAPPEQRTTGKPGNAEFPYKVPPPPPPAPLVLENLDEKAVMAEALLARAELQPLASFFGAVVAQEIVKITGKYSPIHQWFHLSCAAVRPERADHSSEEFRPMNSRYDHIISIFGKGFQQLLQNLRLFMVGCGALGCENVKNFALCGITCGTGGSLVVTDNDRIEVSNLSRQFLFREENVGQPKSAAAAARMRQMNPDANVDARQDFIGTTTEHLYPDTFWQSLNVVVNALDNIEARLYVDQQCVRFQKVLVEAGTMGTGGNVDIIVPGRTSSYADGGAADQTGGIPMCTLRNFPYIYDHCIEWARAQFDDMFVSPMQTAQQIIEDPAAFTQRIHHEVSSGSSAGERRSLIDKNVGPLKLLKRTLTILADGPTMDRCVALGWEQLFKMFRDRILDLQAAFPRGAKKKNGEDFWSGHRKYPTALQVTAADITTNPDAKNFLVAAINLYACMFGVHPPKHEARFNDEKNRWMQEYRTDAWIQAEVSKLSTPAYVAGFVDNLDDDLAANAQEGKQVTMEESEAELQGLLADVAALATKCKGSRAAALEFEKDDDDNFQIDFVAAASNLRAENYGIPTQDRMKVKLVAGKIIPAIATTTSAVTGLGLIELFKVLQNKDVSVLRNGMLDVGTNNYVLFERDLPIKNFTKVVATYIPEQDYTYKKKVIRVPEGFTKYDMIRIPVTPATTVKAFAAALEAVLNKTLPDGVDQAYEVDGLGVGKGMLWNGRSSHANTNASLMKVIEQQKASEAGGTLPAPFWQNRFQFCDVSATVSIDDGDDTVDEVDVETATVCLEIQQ
The experiment can be described thus: Leishmania donovani Ubiquitin Activating Enzyme (LdE1). The format is functional. The settings on record: 30 µM.

The target in experiment [3] is Sialic acid-binding Ig-like lectin 9 (Homo sapiens) (UniProt Q9Y336). The experiment in a line: Hs-Siglec9 ALPHAscreen SOP 20170721. The settings on record: 10 µM.
Sialic acid-binding Ig-like lectin 9 (Homo sapiens), sequence (Q9Y336 whole entry): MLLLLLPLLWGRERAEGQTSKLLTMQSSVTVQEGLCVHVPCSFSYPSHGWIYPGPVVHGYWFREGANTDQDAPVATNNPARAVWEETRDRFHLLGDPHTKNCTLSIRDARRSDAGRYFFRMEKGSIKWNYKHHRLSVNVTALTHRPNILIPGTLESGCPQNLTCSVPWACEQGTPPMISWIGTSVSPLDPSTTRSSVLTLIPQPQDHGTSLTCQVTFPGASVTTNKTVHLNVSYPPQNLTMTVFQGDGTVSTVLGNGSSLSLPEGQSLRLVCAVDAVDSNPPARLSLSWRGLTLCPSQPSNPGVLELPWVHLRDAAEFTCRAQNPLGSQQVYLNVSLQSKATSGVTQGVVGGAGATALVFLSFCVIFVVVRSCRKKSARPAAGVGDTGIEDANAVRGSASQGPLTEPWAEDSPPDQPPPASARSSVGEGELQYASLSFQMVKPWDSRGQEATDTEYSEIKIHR
The next experiment relates to Trypanosoma cruzi. The experiment in a line: Trypanosoma cruzi phosphomannomutase and mannose-1-phosphate guanylyltransferase assay. The settings on record: 10 µM. It counts as functional.
The target of experiment [4] is T2, Arginase-2, mitochondrial (Homo sapiens) (UniProt P78540).
T2 sequence (whole entry): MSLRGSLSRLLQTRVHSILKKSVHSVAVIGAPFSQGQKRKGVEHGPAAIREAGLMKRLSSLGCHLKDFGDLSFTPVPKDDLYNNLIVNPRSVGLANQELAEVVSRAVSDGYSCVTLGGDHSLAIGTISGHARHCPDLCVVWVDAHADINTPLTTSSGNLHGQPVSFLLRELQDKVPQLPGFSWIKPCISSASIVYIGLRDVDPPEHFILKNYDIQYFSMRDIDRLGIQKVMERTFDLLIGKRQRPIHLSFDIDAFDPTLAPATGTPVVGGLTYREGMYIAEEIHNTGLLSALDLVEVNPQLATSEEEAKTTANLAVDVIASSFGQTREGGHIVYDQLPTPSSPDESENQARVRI
The experiment can be described thus: in vitro enzyme assay to detect the production of urea directly proportional to the activity of Arginase II. Also: in the data most compounds retested in dose-response had high values. It counts as functional. The settings on record: 33.3 µM.

Experiment [5] has as its target T3, Proteasome subunit beta (Trypanosoma cruzi) (UniProt O96673).
T3 sequence (whole entry): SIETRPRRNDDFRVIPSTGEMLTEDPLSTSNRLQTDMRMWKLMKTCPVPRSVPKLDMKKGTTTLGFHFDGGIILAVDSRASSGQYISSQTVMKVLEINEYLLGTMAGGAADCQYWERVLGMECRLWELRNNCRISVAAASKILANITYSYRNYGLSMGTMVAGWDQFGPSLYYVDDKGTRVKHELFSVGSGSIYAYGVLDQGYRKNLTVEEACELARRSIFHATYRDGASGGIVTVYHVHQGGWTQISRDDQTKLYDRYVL
The experiment can be described thus: Trypanosoma cruzi proteasome chymotrypsin-like activity (TcProtChymo) assay. Also: in the data most compounds retested in dose-response had high values. It counts as functional. The settings on record: 9.37 µM.

For the next experiment, the species on record is Homo sapiens. The experiment in a line: To identify inhibition of the IFN signalling (Jak-Stat) pathway via expression of an eGFP reporter gene under the control of an IFN-stimulated response element (ISRE) containing MxA promoter. The format is functional. The settings on record: 30 µM. In general terms: Reporter assays use an easily measured gene product as a stand-in for the process of interest.

Experiment [6] concerns the target T4, Tyrosyl-tRNA synthetase, putative (Trypanosoma cruzi (strain CL Brener)) (UniProt Q4DSP6).
T4 sequence (whole entry): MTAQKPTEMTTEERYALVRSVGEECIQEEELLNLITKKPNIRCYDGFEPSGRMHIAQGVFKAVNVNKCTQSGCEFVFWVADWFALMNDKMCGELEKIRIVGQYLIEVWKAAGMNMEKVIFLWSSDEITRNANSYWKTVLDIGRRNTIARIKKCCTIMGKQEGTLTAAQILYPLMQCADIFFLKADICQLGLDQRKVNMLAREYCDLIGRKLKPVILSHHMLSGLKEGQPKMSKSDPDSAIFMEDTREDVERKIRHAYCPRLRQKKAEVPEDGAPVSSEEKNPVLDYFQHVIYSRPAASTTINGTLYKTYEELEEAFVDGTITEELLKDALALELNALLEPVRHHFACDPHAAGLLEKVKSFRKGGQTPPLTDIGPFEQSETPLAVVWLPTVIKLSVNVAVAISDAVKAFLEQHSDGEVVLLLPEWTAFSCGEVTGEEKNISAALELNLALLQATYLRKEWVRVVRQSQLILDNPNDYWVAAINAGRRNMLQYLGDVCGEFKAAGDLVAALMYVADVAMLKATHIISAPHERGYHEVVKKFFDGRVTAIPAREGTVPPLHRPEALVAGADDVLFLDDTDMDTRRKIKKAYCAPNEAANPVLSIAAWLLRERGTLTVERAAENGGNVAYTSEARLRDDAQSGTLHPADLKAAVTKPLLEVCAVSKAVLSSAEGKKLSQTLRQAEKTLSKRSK
The experiment can be described thus: Trypanosoma cruzi tyrosyl tRNA synthetase (TcYRS) _High Tyrosine SOP. Also: in the data most compounds retested in dose-response had high values. It counts as functional. The conditions noted are these: 30 µM.

Experiment [7] deals with T4, Tyrosyl-tRNA synthetase, putative (Trypanosoma cruzi (strain CL Brener)). The experiment in a line: Trypanosoma cruzi tyrosyl tRNA synthetase (TcYRS) SOP. The settings on record: 30 µM. The format is functional.
Experiment [8] concerns the target Chromo domain-containing protein 1 (Saccharomyces cerevisiae (strain ATCC 204508 / S288c) (Baker's yeast)) (UniProt P32657). The experiment in a line: ScCHD-1 Enzyme Inhibition Assay. Also: in the data most compounds retested in dose-response had high values. The format is functional. The settings on record: 30 µM.

For some assays here: Entries with a potency or affinity are not part of this list.

Chromo domain-containing protein 1 (Saccharomyces cerevisiae (strain ATCC 204508 / S288c) (Baker's yeast)), sequence (P32657 whole entry, the tested form may be a part): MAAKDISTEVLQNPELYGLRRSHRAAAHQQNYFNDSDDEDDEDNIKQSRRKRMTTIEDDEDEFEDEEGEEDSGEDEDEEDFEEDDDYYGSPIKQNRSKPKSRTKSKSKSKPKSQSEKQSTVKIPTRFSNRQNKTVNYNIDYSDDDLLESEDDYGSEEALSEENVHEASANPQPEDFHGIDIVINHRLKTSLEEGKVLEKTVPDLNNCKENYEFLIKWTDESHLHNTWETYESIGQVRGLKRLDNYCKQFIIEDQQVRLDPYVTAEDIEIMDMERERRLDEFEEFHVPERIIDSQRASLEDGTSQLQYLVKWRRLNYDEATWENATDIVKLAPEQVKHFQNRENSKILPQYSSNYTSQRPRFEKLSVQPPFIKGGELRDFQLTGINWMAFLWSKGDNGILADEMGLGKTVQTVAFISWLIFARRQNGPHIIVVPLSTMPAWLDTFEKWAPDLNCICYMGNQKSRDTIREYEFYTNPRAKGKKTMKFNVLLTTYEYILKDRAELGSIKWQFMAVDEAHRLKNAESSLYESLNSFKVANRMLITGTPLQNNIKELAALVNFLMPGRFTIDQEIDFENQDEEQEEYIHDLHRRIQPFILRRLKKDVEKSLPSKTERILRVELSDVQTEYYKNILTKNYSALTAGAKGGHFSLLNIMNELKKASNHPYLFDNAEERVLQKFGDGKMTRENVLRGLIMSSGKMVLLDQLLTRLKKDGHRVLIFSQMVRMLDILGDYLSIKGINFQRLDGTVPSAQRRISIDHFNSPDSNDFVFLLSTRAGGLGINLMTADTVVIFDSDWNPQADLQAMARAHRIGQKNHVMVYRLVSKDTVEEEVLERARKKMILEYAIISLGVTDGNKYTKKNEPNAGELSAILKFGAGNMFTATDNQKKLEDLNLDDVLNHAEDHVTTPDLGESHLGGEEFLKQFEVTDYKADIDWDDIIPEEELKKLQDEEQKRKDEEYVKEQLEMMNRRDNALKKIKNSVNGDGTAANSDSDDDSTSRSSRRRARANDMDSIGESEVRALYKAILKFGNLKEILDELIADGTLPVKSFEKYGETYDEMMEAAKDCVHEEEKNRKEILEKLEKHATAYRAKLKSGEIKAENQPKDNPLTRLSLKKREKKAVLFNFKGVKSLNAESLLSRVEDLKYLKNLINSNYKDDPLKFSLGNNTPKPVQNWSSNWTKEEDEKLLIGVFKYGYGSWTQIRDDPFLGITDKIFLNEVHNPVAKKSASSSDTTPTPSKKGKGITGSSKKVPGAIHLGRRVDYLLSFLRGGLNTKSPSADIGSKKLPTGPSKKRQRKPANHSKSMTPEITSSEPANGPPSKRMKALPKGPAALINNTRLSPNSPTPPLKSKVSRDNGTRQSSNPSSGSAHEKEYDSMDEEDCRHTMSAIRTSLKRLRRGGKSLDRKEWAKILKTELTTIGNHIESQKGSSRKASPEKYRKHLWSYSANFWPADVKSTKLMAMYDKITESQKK
Protein translocase subunit SecA (Escherichia coli (strain K12)), sequence (P10408 whole entry): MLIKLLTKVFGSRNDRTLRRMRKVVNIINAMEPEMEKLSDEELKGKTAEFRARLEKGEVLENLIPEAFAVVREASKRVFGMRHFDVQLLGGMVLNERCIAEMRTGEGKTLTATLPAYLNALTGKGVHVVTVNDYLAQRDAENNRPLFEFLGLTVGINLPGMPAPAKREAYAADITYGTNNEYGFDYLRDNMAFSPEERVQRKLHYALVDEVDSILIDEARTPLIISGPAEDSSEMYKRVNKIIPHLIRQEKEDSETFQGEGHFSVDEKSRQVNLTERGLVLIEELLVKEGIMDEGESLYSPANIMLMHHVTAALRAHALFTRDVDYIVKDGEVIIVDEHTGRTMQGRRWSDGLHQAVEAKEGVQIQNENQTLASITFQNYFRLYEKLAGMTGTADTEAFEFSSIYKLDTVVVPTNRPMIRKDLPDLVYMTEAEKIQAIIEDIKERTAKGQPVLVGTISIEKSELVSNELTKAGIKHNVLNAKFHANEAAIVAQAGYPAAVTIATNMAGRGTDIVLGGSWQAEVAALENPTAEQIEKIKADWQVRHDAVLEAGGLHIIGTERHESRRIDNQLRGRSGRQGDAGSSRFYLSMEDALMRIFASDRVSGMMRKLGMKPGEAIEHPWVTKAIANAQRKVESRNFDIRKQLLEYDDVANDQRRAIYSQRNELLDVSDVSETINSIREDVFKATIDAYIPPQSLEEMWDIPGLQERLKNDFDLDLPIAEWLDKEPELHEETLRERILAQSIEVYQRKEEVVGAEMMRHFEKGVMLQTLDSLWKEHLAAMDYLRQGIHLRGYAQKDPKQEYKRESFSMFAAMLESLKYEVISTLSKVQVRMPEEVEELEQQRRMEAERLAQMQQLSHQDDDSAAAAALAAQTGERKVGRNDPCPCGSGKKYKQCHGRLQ

`C[C@@H]1CN(C(=O)c2cccs2)C[C@]12CCN(CCN(C)C)C2=O`: the Percent Effect in experiment [1] was -6.68%; in [2], 9.09%; in [3], 2.17%; in the experiment on Trypanosoma cruzi, -6.57%; in [4], 0.457%; in experiment [5], 9.87%. Further, the Percent Effect in the experiment listed under Homo sapiens was 18%; in experiment [6], 0.966%; in experiment [7], -5%; in experiment [8], -8.48%.
Take `CCn1nc2c(cc1=O)CN(Cc1nc(-c3ccsc3)no1)CC2`: the Percent Effect in experiment [1] is -2.79%; in experiment [2], 0%; in experiment [3], 3.78%; with Trypanosoma cruzi, -0.282%; in experiment [4], 6.56%; in [5], 4.18%. Besides, the Percent Effect in the experiment filed under Homo sapiens was 27.8%; in experiment [6], 4.31%; in [7], 6.02%; in experiment [8] it was -6.49%.
Consider `CNc1nc(C2CCCN2C(C)=O)nc2c1CCN(CC1CC1)C2` (stereo not given), for which the Percent Effect was -3.68% in [1]; 9.33% in [2]; 5.24% in [3]; -0.197% in the experiment on Trypanosoma cruzi; 0.885% in [4]; 12.2% in experiment [5]. Also, the Percent Effect in the experiment filed under Homo sapiens is 6.58%; in [6] it was 3.17%; in experiment [7] it was 10%; in [8], -22.7%.
On to `Cc1cnn(C2CCCN(C(=O)c3sccc3C#N)C2)c1` (stereo not given), for which the Percent Effect in experiment [1] is -7.04%; in experiment [2], 0%; in [3] it was -9.94%; in the experiment on Trypanosoma cruzi, -1.78%; in experiment [4], -2.05%; in [5] it was -3.33%. Further, the Percent Effect in the experiment filed under Homo sapiens is 30.2%; in experiment [6], 0.478%; in experiment [7], 1.21%; in experiment [8], -3.26%.
For the compound `CC(O)CN1CCC(CNCc2ccccc2Br)CC1` (stereo not given), the Percent Effect in [1] was -0.126%; in experiment [2], 10.3%; in experiment [3], -8.9%; in the experiment with Trypanosoma cruzi, 11.4%; in [4], 1.23%; in experiment [5], 10.2%. In addition, the Percent Effect in the experiment listed under Homo sapiens is 8.18%; in experiment [6], 4.31%; in [7], 20.5%; in [8], -5.01%.
Consider `COCCN1CCN(Cc2ccc(F)c(C)c2)[C@H]2CS(=O)(=O)C[C@H]21`, for which the Percent Effect in [1] was -6.45%; in [2] it was 10.8%; in experiment [3], 28.9%; with Trypanosoma cruzi it was 12.3%; in experiment [4], 10.8%; in [5], 5.48%. In addition, the Percent Effect in the experiment listed under Homo sapiens was -1.07%; in experiment [6] it was 7.98%; in experiment [7], 17.1%; in [8] it was -4.27%.
With `O=C1N(CC2CC2)CCC12CCN(c1ncccn1)CC2`, the Percent Effect in experiment [1] is 2.77%; in experiment [2], 16.9%; in [3] it was -4.8%; in the experiment with Trypanosoma cruzi, -3%; in [4], 2.74%; in experiment [5] it was 16.7%. For the same compound, the Percent Effect in the experiment filed under Homo sapiens was 12.4%; in [6], 6.76%; in [7] it was 10%; in experiment [8], -10.6%.
For the compound `CC(=O)N1CCCC1c1csc(Nc2cnccn2)n1` (stereo not given), the Percent Effect is 0.761% in experiment [1]; 9.33% in [2]; -8.01% in experiment [3]; -5.33% with Trypanosoma cruzi; 2.21% in experiment [4]; 11.8% in experiment [5]. The Percent Effect was 20% in the experiment filed under Homo sapiens, 3.17% in experiment [6], 10% in experiment [7] and -25.7% in experiment [8].
With `CCCN1CCCn2nc(CNS(=O)(=O)c3ccc(C)cc3)cc2C1`, the Percent Effect in experiment [1] was -8.28%; in [2], 2.7%; in experiment [3] it was 2.48%; in the experiment on Trypanosoma cruzi, -5.72%; in [4], -3.85%; in experiment [5], 10.3%. Also, the Percent Effect in the experiment listed under Homo sapiens is 5.89%; in [6], 3.72%; in experiment [7], 9.76%; in [8], -1.82%.
`O=C(c1ccc(OCC2CC2)nc1)N1CCCC(n2cncn2)C1` (stereo not given): the Percent Effect was -1.42% in experiment [1]; 10.3% in experiment [2]; -4.65% in experiment [3]; -3.1% with Trypanosoma cruzi; 7.79% in experiment [4]; 9.13% in experiment [5]. Besides, the Percent Effect in the experiment listed under Homo sapiens is 19.1%; in experiment [6] it was 5.26%; in [7] it was 13.2%; in experiment [8], -4.21%.
In the case of `Cn1cc(CN2CCC3(CC2)CC(c2ccncc2)C(=O)N3)cn1` (stereo not given), the Percent Effect was -3% in experiment [1]; 6.49% in experiment [2]; -3.92% in [3]; -5.36% with Trypanosoma cruzi; 2.02% in experiment [4]; 16.7% in experiment [5]. Also, the Percent Effect in the experiment listed under Homo sapiens was -2.28%; in experiment [6], 3.68%; in [7], 10.3%; in experiment [8], -1.42%.
